Assay outcomes from PubChem BioAssay.
RTF Ca sens inh – cardiac RTF calcium desensitization | P19429+P45379 | IANBD-labeled cardiac RTF, Ca2+ fluorescence | inhibition, % at 7.15 µM | hit rate 0.12% among 340,000;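 active means inhibition above the mean inhibition of all tested compounds plus 3 SD, cut at about 17% in these data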;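 further: assay run at fixed EC70 calcium of 1.6 mM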
eLon inh – inhibitors of E. coli Lon protease; P0A9M0; hit rate 0.42% among 360,000; inhibition, % at 7.94 µM; AID 602123; purified E. coli Lon protease, fluorescence polarization; in the data active means inhibition above about 13%, passing the limit was not always enough
RTF Ca sens act – increases calcium sensitivity of human cardiac regulated thin filaments; IANBD-labeled TnC RTF fluorescence at EC20 calcium; 0% EC20 calcium, 100% full calcium; activation, % at 7.2 µM; hit rate 0.24% among 340,000; AID 493008;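 active means activation above the mean over all tested compounds plus 3 SD, cut at about 30% in these data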;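 further: rise in fluorescence read as greater calcium sensitivity of cardiac thin filaments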
BCLXL inh – inhibitors of human Bcl-xL | inhibition, % at 10.9 µM | AID 2129 | hit rate 0.7% among 320,000 | GST-Bcl-xL / FITC-Bim BH3 peptide fluorescence polarization | Q07817;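 active means inhibition above the mean of all tested compounds plus 3 SD, cutoff set per campaign, cut at about 30% in these data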;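 further: inhibitors lower millipolarization by displacing the labeled peptide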
GLD-1 RNA inh – GLD-1-TGE RNA interaction inhibition (C. elegans). Q17339. purified GLD-1 + fluorescein TGE RNA, fluorescence polarization. inhibition, % at 5.96 µM. hit rate 0.44% among 320,000. AID 2280;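 active means percent inhibition above a per-plate cutoff, the plate mean of test compounds plus 3 SD, cut at about 30% in these data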
Target sequence (Q17339 whole entry, looked up): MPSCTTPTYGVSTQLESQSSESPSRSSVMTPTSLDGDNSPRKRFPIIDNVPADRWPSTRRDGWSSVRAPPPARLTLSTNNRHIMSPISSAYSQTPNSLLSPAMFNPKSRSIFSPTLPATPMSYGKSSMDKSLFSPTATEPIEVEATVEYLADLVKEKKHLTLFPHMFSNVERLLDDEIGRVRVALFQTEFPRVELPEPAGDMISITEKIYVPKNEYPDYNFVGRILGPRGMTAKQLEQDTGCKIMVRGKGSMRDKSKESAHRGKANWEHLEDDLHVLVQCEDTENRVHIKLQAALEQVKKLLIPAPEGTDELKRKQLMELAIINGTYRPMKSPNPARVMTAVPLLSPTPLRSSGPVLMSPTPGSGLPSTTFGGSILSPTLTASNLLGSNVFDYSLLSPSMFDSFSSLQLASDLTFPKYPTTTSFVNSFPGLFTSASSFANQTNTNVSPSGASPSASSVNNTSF
GLD1 RNA confirm – confirmation of C. elegans GLD-1 TGE RNA binding inhibitors | shares compounds with GLD-1 RNA inh | GLD-1/FL-TGE RNA fluorescence polarization, biochemical | inhibition, % at 5.96 µM | hit rate 10% among 550 | AID 2459;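 active means average inhibition across triplicates above the hit cutoff set in the primary screen, cut at about 32% in these data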
Hits are given with their value; n = inactive; x = no result shown; + = active, no number. Hits are enriched below; roughly 1.2% of the tested compounds scored in any of these assays.

SMILES | RTF Ca sens inh | eLon inh | RTF Ca sens act | BCLXL inh | GLD-1 RNA inh | others
Cc1cc2n(n1)C(c1ccccc1)CC(c1ccc(Br)cc1)=N2 (stereo not given) | n | 60.1 | n | n | 52.7 | GLD1 RNA confirm=n
CCOC(=O)C1=C(C)OC(N)=C(C#N)C1c1cc2ccccc2nc1N1CCCCC1 (stereo not given) | x | x | x | 31 | n
O=C(CCC1N=C2c3ccccc3N=C(SCc3ccccc3Cl)N2C1=O)NCc1ccco1 (stereo not given) | n | n | n | n | n
CCCCNc1c(-c2ccc(SC(C)CC)cc2)nc2cnccn12 (stereo not given) | n | n | n | x | 43 | GLD1 RNA confirm=n
COc1ccc(CN2CC[C@H]3C=CCc4cccc(c43)C2)cc1 | n | n | n | 71.9 | 59.7 | GLD1 RNA confirm=n
Cc1cccn2c(=O)c3cc(C#N)c(=NC(=O)c4cccs4)n(CCCOC(C)C)c3nc12 | n | n | n | 70.8 | 56.6 | GLD1 RNA confirm=n
COc1ccc(Nc2ncc3c(n2)CC(c2ccc(C)cc2)CC3=O)cc1 (stereo not given) | n | n | n | n | n
O=C1CCC/C(=N/NC(=O)c2ccc(CN3c4cccc5cccc(c45)S3(=O)=O)cc2)C1 | n | n | n | n | 40 | GLD1 RNA confirm=n
CCCCn1c(-c2cccc(Br)c2)nc2cc3[nH]c(=O)c(C(C)C)nc3cc21 | n | n | n | 31.1 | n
COc1ccc(/C=C2\CCCc3c2nc2ccccc2c3C(=O)O)cc1OC | x | x | x | 145 | 120
N#C/C(=C\C=C\c1ccccc1[N+](=O)[O-])C(=O)NCc1ccccc1 | n | n | n | n | n
CC1(C)CC(=O)C2=C(C1)Nc1cc(Cl)ccc1S2 | n | n | n | 34 | 35 | GLD1 RNA confirm=n
O=C(O)c1ccc2c(c1)C(=O)/C(=C/c1ccccc1)C2=O | n | n | n | 76.7 | 46.4 | GLD1 RNA confirm=n
O=C(CSc1nc(NS(=O)(=O)c2ccccc2)cc(=O)[nH]1)Nc1cccc(C(F)(F)F)c1 | n | n | n | x | x
Cc1ccc(S(=O)(=O)N(C)Cc2ccc(C(=O)NN=C3C4CC5CC(C4)CC3C5)cc2)cc1 | n | n | n | n | n
COc1cc(/C=C/C(=O)OCC(=O)N(C)Cc2ccccc2)cc(OC)c1OC | n | n | n | x | n
Cc1cccc(NS(=O)(=O)c2cccc(C(=O)NCC3(N4CCCCC4)CCCCC3)c2)c1 | n | n | n | n | n
CCOC(=O)c1c(C)n(C)c2ccc(OCC(O)CN3CCC(C)CC3)cc12 (stereo not given) | n | n | n | n | n
COc1ccc2nc(CCN(C)C(=O)C3CCC(=O)N(Cc4cccc(F)c4)C3)[nH]c2c1 (stereo not given) | n | n | n | n | n
CCCCCCCCOc1ccc(C(=O)O)cc1 | n | n | n | n | n
CCCNC(=O)c1onc(CSc2ccc(Cl)cc2)c1C(=O)NCCC(C)C | n | n | n | n | 44 | GLD1 RNA confirm=n
Cc1ccc(-c2nn(CCC(=O)Nc3cccnc3)c(=O)c3ccccc23)cc1 | x | n | x | 81.8 | 61.4 | GLD1 RNA confirm=n
COc1ccccc1C1C2=C(CCCC2=O)N(CC(=O)O)C2=C1C(=O)CCC2 | n | n | n | 48.4 | 57.5 | GLD1 RNA confirm=n
COc1ccc(NC(=O)C(c2ccc(Cl)cc2)C(C)C)cn1 (stereo not given) | n | n | n | 36 | 36 | GLD1 RNA confirm=n
Nc1c(C(=O)OCC(=O)Nc2cccc([N+](=O)[O-])c2)[nH]c(=O)[nH]c1=O | n | n | n | x | 33.2 | GLD1 RNA confirm=n
SMILES | RTF Ca sens inh | eLon inh | RTF Ca sens act | BCLXL inh | GLD-1 RNA inh | others
CC(=O)Nc1sc(/C(C#N)=C\c2cccc(Cl)c2)nc1-c1ccc(C)cc1 | n | n | 43.0 | n | n
Cc1ccc(C(=O)N/N=C/c2ccc(-c3ccc(Br)cc3[N+](=O)[O-])o2)o1 | n | n | n | 50.6 | 35.5 | GLD1 RNA confirm=34.7
CC(C)C1=C2OC(N)=C(C#N)C(C#N)=C2C(C)CC1 (stereo not given) | n | n | n | 35 | 39 | GLD1 RNA confirm=n
O=C(COc1ccccc1)NCC(=O)N/N=C/c1ccc(Br)cc1 | n | n | n | n | n
Clc1cccc(C2Nc3cccc4cccc(c34)N2)c1 | n | n | n | n | 32.0 | GLD1 RNA confirm=n
CN(C)NC(=S)Nc1ccc(Cl)cc1 | n | n | n | n | n
COc1ccc(C2CC3(O)NC(=O)C(C#N)(C3C)C2(C#N)C#N)cc1 (stereo not given) | x | n | x | n | n
COc1ccc(NC(=O)CSc2ccccc2)cn1 | n | n | n | n | n
CC(C)CCN(C)C1CCN(C(=O)Nc2c(F)cccc2F)CC1 | n | n | n | 36.5 | 35.0 | GLD1 RNA confirm=n
CN(C)C(=O)CNc1ccn2nc(-c3cccc(OCCN4CCOCC4)c3)cc2n1 | x | n | x | x | x
CCCCNc1nc2ccccc2nc1NS(=O)(=O)c1ccc(F)cc1 | n | n | n | n | n
CCSC1C(=O)N(C)C(SCC)C(=O)N1C (stereo not given) | x | n | x | x | x
Cc1cc(=O)oc2cc(OCC(=O)Nc3cccnc3)ccc12 | n | n | n | x | n
CN1C2C=C3C(C#N)=C(N)C(C#N)(C#N)[C@@H](c4cccs4)C3C1CC2 (stereo not given in full) | n | n | n | 43.1 | 33.0 | GLD1 RNA confirm=n
COc1ccc(NC(=O)c2ccc(OC)c(S(=O)(=O)N3CCCCC3C)c2)cn1 (stereo not given) | n | n | n | 51 | 33 | GLD1 RNA confirm=n
Cc1cccc(NC(=S)NCCO)c1C | n | n | n | n | n
Cc1oc(/N=C/c2ccc3c(c2)OCO3)c(C#N)c1C | n | n | n | n | 36.0 | GLD1 RNA confirm=n
COC(=O)C1(C#N)C(c2ccccc2)C1(C(=O)OC)C(=O)OC (stereo not given) | n | n | n | n | n
CCOc1ccccc1N1CCN(c2ncnc3scc(-c4ccc(OC)cc4)c23)CC1 | n | n | n | n | n
CCOC(=O)N1CCN(C(=O)NC2CCCCC2)CC1 | n | n | n | n | n
O=C(NCCOc1ccc(Cl)cc1)C1CCCCC1 | n | n | n | n | n
CNc1nnc(Sc2ncccc2[N+](=O)[O-])s1 | n | n | n | 63.8 | 39.8 | GLD1 RNA confirm=n
Cn1cc(Cl)c(C(=O)Nc2cnn(Cc3ccc(F)cc3)c2)n1 | n | n | n | n | n
O=c1oc2cc(O)ccc2cc1-c1nc2c(s1)CCc1ccccc1-2 | n | x | 897 | 37 | 100
CCCn1c(/N=C/c2c[nH]c3ccccc23)nc2ccccc21 | n | n | n | 80.1 | 40.4 | GLD1 RNA confirm=n
SMILES | RTF Ca sens inh | eLon inh | RTF Ca sens act | BCLXL inh | GLD-1 RNA inh | others
Cc1cc(C)n2nc(SCC(=O)Nc3ccc(O)cc3)nc2n1 | n | n | n | n | n
Cn1c(=O)c(/C=C/c2ccccc2)nc2ccccc21 | n | n | n | 35.3 | 41.0 | GLD1 RNA confirm=n
Cc1onc(-c2ccccc2)c1C(=O)OCC(=O)NCc1ccc(F)cc1 | n | n | n | n | 30.8 | GLD1 RNA confirm=n
COC(=O)CN(c1ccccc1[N+](=O)[O-])S(=O)(=O)c1ccccc1 | n | n | n | n | n
O=C(CN(C(=O)c1csnn1)c1ccc(F)c(Cl)c1)NCc1ccccc1 | n | n | n | n | n
Cc1c(C)c(C)c(S(=O)(=O)n2[nH]c(=O)c(CCO)c2C)c(C)c1C | n | n | n | n | n
